Screen size: about 330,000 compounds; about 7,700 (2.3%) were called active. Roughly 26% stayed inconclusive and do not appear here. The sample holds actives, similar compounds and a random draw of the others, so the mix is not that of the screen. A number with no mark means an inactive call. The call rests on the fitted dose curve; in most records, active means well fitted inhibition curve with a large enough effect; inconclusive means small, poorly fitted or top-dose-only effect, or effect the other way; inactive means flat fitted curve, though single readings scatter.
experiment: qHTS screen for small molecules that inhibit ELG1-dependent DNA repair in human embryonic kidney (HEK293T) cells expressing luciferase-tagged ELG1; settings: HEK293T ELG1-luciferase reporter, luminescence, 16 h, DNA damage induced by 5-fluorouridine; series mostly up to 46.1 µM; activity change, negative = inhibition: at the top concentration; further: nearly all actives have a fitted effect of over 55% in size
Summary of the method: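 Cells (2,000 per well) received 5-fluorouridine plus test compound or DMSO and were incubated 16 hr at 37 °C, 5% CO2. Luciferase activity was read by luminescence 30 min after ONE-Glo addition; signal suppression marked inhibition of damage-induced ELG1 function.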
On the % scale 0 is the no-effect control and ±100 the full control effect; potency means the concentration at half of the fitted maximal effect.

| SMILES | activity change, negative = inhibition | Potency |
| --- | --- | --- |
| c1ccc2c(c1)OCC(CNc1ncnc3nc[nH]c13)O2 (stereo unspecified) | -16.6% | – |
| Brc1ccc(CN2CC[C@H]3C=CCc4cccc(c43)C2)cc1 | -13.4% | – |
| O=S(=O)(c1cccs1)N1CCN(CCOc2ccccc2)CC1 | -12.9% | – |
| O=C(NNc1c2ccccc2nc2ccccc12)c1cc2ccccc2cc1O | – | 13 µM (active) |
| CN1CCN(CCC(=O)N/N=C/C=C2\N(C)c3ccccc3C2(C)C)CC1 | 10.6% | – |
| Cc1noc(C)c1C(=O)OC(C)C(=O)Nc1ccc2c(c1)OCO2 (stereo unspecified) | 0.0047% | – |
| COc1ccc(NC(=O)C(CC(C)C)NC(=O)C2CCC(C)CC2)cc1 (stereo unspecified) | 16.9% | – |
| COCCCNC(=O)CNC(=O)c1nn(-c2ccc(OC)cc2)c(=O)c2ccccc12 | 3.34% | – |
| CCCNC(=O)CCc1c(C)nc2c(c(C)nn2-c2ccc(C)cc2)c1C | -24% | – |
| CN1/C(=C\C(=O)c2oc3ccccc3c2N)C(C)(C)c2ccccc21 | – | 13 µM (active) |
| COc1ccccc1C(=O)NCC(=O)NCCSc1ccc(Br)cc1 | 0.299% | – |
| CCC1=Nc2cc(C(=O)NCCN3CCCC3)ccc2Sc2ccc(C)cc21 | -1.4% | – |
| CCOc1ccc(NC(=O)CCC(=O)N/N=C/c2ccc([N+](=O)[O-])s2)cc1 | -21.4% | – |
| O=c1cc(CN2CCN(S(=O)(=O)/C=C/c3ccccc3)CC2)c2ccc(O)cc2o1 | -1.27% | – |
| CC(C)(C)c1ccc(Oc2ccc(N)cc2)cc1 | – | 7.31 µM (active) |
| CC1CC(C)CN(S(=O)(=O)c2ccc(C(=O)NN3CCOCC3)cc2)C1 (stereo unspecified) | 7.51% | – |
| COc1ccc(-c2nn(C)c(=O)c3ccccc23)cc1CNC(=O)C1CCCCC1 | – | 20.6 µM (active) |
| Cc1cc(C)c(OCC(=O)N(Cc2cccs2)C2CCS(=O)(=O)C2)c(C)c1 (stereo unspecified) | -4.24% | – |
| COc1ccccc1NC(=O)C1=C(C)Nc2nc3ccccc3n2C1c1cccs1 (stereo unspecified) | – | 9.2 µM (active) |

| SMILES | activity change, negative = inhibition | Potency |
| --- | --- | --- |
| Cc1cc(C)n2nc(C(=O)N3CCN(Cc4ccc5c(c4)OCO5)CC3)nc2n1 | -5.43% | – |
| CC(C(=O)Nc1ccc(O)c(C(=O)O)c1)N1C(=O)/C(=C/c2cccs2)SC1=S (stereo unspecified) | 10.8% | – |
| COc1ccc(CCC(=O)N2CCN(S(=O)(=O)c3ccc(OC)cc3)CC2)cc1 | -5.8% | – |
| COc1ccc(C(=O)CSc2nnc(-c3ccco3)o2)cc1 | 4.26% | – |
| COc1ccc(S(=O)(=O)N2CCCCCC2)cc1NC(=O)Cc1ccc(OC)c(OC)c1 | – | 18.3 µM (active) |
| O=C(COC(=O)c1ccccc1Cl)NC1CCCCCCC1 | 13.9% | – |
| CCc1ccc(Nc2n[n+](-c3ccccc3)c(-c3cccc(Cl)c3Cl)s2)cc1 | -28.7% | – |
| O=C(Nc1ccc(Cl)cc1)OCc1cc(-c2ccccc2)on1 | 4.31% | – |
| O=C(C(NS(=O)(=O)c1cccc2nsnc12)c1ccccc1)N1CCN(c2ccccn2)CC1 (stereo unspecified) | -14.9% | – |
| CCOC(=O)N1CCN(CC(=O)Nc2ccc(F)cc2)CC1 | 15.5% | – |
| CC(C)(C)OC(=O)C[C@@H]1C/C=C\C[C@@H](CC(=O)N[C@@H](CO)Cc2ccccc2)C(=O)N2CCC[C@H]2COC1=O | -0.459% | – |
| Cc1[nH]c2ccccc2c1C(=O)COC(=O)C(C)C | 13.3% | – |
| COc1cc(CN2CCCC(C(=O)c3ccc(SC)cc3)C2)cc(Cl)c1O (stereo unspecified) | -21% | – |
| O=C(Nc1nc(-c2ccc3c(c2)OCO3)cs1)c1ccncc1 | – | 7.08 µM (active) |
| CCCCNc1nc2c(c(=O)n(C)c(=O)n2C)n1Cc1cccc(OC)c1 | – | 5.17 µM (active) |
| CCOc1ccc(CCNC(=O)CN2C(=O)NC3(CCc4ccccc43)C2=O)cc1OCC (stereo unspecified) | 0.584% | – |
| COc1ccc(Nc2cc(C)nc(-n3nc(C)cc3C)n2)cc1 | 9.95% | – |
| NC(=O)c1ccc(NC(=O)COC(=O)c2c3c(nc4ccccc24)/C(=C\c2ccc4c(c2)OCO4)CCC3)cc1 | – | 20.6 µM (active) |
| C=CCn1c(SCc2cc(C(=O)OC)c(C)o2)nnc1-c1ccncc1 | -5.1% | – |

| SMILES | activity change, negative = inhibition | Potency |
| --- | --- | --- |
| O=C(CN1CCN(S(=O)(=O)/C=C/c2ccccc2)CC1)Nc1ccc(N2CCOCC2)cc1 | 12.1% | – |
| C=CCOC(=O)C1=C(C)NC(C)=C(C(=O)OCC=C)C1c1cccs1 | -9.34% | – |
| O=C(CCCCCn1c(=S)[nH]c2cc3c(cc2c1=O)OCO3)N1CCN(c2ccc(F)cc2)CC1 | 2.97% | – |
| N#Cc1cccc(NC(=O)C2CCCN(C(=O)c3ccc(Cl)cc3)C2)c1 (stereo unspecified) | -29.3% | – |
| CC1Cc2ccccc2N1C(=O)CSc1nnc(-c2ccc(S(=O)(=O)N3CCCCC3)cc2)o1 (stereo unspecified) | -1.63% | – |
| CC(OC(=O)CCCc1c[nH]c2ccccc12)C(=O)Nc1ccc(S(N)(=O)=O)cc1 (stereo unspecified) | 3.33% | – |
| CCOCCn1[nH]c2ccccc2c1=O | 13.6% | – |
| COc1ccc(S(=O)(=O)Nc2cccc3c2O[C@H](CN(C)S(=O)(=O)c2ccc(OC)cc2)[C@@H](C)CN([C@H](C)CO)C3=O)cc1 | -17.5% | – |
| COc1ccccc1C(CNC(=O)c1ccc(C)c(S(=O)(=O)N2CCCCC2)c1)N(C)C (stereo unspecified) | 7.46% | – |
| COc1ccc(CNC(=O)CN(C(=O)c2csnn2)c2cnc3ccccc3c2)cc1 | -3.41% | – |
| CN(CC(=O)Nc1ccc(OC(F)(F)F)cc1)C(=O)C1CCC1 | 8.07% | – |
| Cc1ccc(-c2c[n+](CC(=O)Nc3ccccc3)c3n2CCC3)cc1 | -7.46% | – |
| O=C(CN1C(=O)c2ccccc2S1(=O)=O)NC1CCCCC1 | 11% | – |
| CCNC(=O)NC(=O)C(C)OC(=O)c1cc(S(=O)(=O)N2CCCCCC2)ccc1OC (stereo unspecified) | – | 23.1 µM (active) |
| CCCc1nc2c([nH]1)C(c1cccnc1)C(C#N)=C(N)O2 (stereo unspecified) | 2.12% | – |
| O=C(CSc1nccn1-c1cccc(F)c1)NC1CCCC1 | 4.69% | – |
| COC(=O)Cc1ccc(OC(=O)C2CCN(S(=O)(=O)c3ccc(OC)c(OC)c3)CC2)cc1 | 22.6% | – |
| CCOc1cccc(NC(=O)C2CCCN(S(=O)(=O)c3ccc(OC)cc3)C2)c1 (stereo unspecified) | – | 23.1 µM (active) |
